# Sampled rows, rich in hits. Any-hit rate of the full collection: about 19%.
# VP16 counter = Gal4-VP16 reporter inhibition counter-screen; Drosophila S2 Gal4-VP16 UAS-luciferase, luminescence, 20 h; Potency, µM (series often up to 53.6 µM), for the others: at the top dose activity, negative = inhibition, hits mostly inhibitors; 310,000 compounds, 3.5% hits; AID 2546;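 also: Gal4-VP16 expression switched on by copper sulfate through the metallothionein promoter; nearly all actives have a fitted effect of over 50% in size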
# RORgamma inh = ROR gamma (mouse) transcription inhibition; Potency, µM (highest dose often 53.6 µM), without a hit: top-dose activity change, negative = inhibition, usual class: inhibitors; Drosophila S2 Gal4-RORgamma UAS-luciferase reporter, 20 h; AID 2551; P51450; 310,000 compounds, 5.4% hits; also: nearly all actives have a fitted effect of over 60% in size
# Target sequence (P51450 whole entry, looked up, the tested form may be a part): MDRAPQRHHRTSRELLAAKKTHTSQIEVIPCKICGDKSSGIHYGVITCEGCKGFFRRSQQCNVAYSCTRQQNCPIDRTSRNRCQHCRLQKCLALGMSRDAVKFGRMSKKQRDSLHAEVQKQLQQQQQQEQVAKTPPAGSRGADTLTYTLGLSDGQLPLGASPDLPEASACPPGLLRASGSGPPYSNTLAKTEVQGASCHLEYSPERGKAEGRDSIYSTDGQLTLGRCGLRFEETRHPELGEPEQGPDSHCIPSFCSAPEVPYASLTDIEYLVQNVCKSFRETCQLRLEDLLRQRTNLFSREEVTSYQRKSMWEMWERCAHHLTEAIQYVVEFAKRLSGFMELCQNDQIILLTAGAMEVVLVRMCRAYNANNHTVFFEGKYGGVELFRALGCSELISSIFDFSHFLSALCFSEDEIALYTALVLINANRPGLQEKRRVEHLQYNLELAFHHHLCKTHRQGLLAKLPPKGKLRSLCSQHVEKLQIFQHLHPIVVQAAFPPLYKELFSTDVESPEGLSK
#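 Using a luciferase readout, inhibitors were identified by reduced reporter activity in Drosophila cells coexpressing a copper-inducible Gal4–ROR gamma fusion and UAS-driven Photinus luciferase, incubated 20 hr after 700 uM copper sulfate.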
# DT40 TDP1 no CPT = qHTS for Inhibitors of human tyrosyl-DNA phosphodiesterase 1 (TDP1): qHTS in cells in absence of CPT. DT40 Tdp1-/- hTDP1 cells, no CPT, ATP luminescence, 48 h. Potency, µM (highest dose often 46.2 µM), without a hit: top-dose activity change, negative = growth inhibition, hits mostly inhibitors. 420,000 compounds, 15% hits. AID 686978, 2013; also: nearly all actives have a fitted effect of over 55% in size
#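 Cells were dispensed at 400 per well, compounds added by pin tool, plates incubated ≥48 hr at 37 °C, then CellTiter-Glo added for 30 min at room temperature before luminescence reading. Line: DT40 Tdp1-/- complemented with hTDP1; camptothecin omitted.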
# TDP1 block = inhibitors of human tyrosyl-DNA phosphodiesterase TDP1; AID 485290; Q9NUW8; Potency, µM (titrated, usually from 130 µM), inactives show top-dose activity change, negative = inhibition, most hits filed as inhibitors; recombinant TDP1, AlphaScreen DNA substrate cleavage; 350,000 compounds, 0.28% hits; also: nearly all actives have a fitted effect of over 40% in size
#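 Tdp1 1 nM final; 15 min RT w/ cpd; substrate 15 nM, 5 min; beads 10 ug/ml, 10 min; AlphaScreen read. Neg ctrl: no enzyme.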
# TDP1 cell CPT = growth inhibition of DT40 Tdp1-/-;hTDP1 cells with camptothecin (screen for TDP1 inhibitors). chicken DT40 Tdp1-/-;hTDP1 cells + 20 nM CPT, ATP luminescence, 48 h. Potency, µM (highest dose often 46.2 µM), inactives show at the top dose activity change, negative = growth inhibition, usual class: inhibitors. 420,000 compounds, 12% hits. AID 686979; also: nearly all actives have a fitted effect of over 55% in size
#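 Chicken DT40 Tdp1-/- cells complemented with human TDP1, 400 cells/well, exposed to compounds plus 20 nM camptothecin for at least 48 h at 37 C; viability read as ATP content by CellTiter-Glo luminescence.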
# An asterisk follows results filed as active; ? = inconclusive; · = not tested or not shown; [ ] = remark or other dose. Calls follow the shape of the dose curve; as a rule, active = well fitted curve in the direction sought with a large enough effect; inconclusive = small, poorly fitted or top-dose-only effect, or another doubt; inactive = no such curve, though single readings can be large; an effect the other way counts as inactive or inconclusive. % is scaled to controls: 0 for no effect and ±100 for the full control effect; potency is read from the fitted curve at half-maximal effect.
SMILES,VP16 counter,RORgamma inh,DT40 TDP1 no CPT,TDP1 block,TDP1 cell CPT
CCCCN(CCCC)C(=O)CSc1nnc2n(C)c(=O)c3c4c(sc3n12)CCCC4,4.5µM*,?,23µM*,-6%[56.1 µM],?
O=C(CCC1CCN(Cc2ccc(C#CCCO)cc2)CC1)NC1CC1,-3%,-1%,6%,·,-8%
Cc1ccc2cc3cc(C(=O)NC4CCCCC4)oc3nc2c1,?,0.56µM*,?,-3%,?
CCC(CO)Oc1cc(NCc2cccc(O)c2)c2ncn(C(C)C)c2c1 (configuration not stated),·,·,?,2%,23µM*
O=C(NCCNc1ccc([N+](=O)[O-])cc1C(F)(F)F)c1ccccc1,-24%,?,?,-2%,?
CSc1ccc(NS(=O)(=O)c2ccc(-n3cnnn3)cc2)cc1,?,?,21µM*,5%,?
Cc1c(C(=O)NCc2ccccc2Cl)sc2nc(-c3ccc(F)cc3)cn12,·,·,16µM*,-3%,?
C[C@H](CO)N1C[C@H](C)[C@H](CN(C)S(=O)(=O)c2cccs2)Oc2ccc(NC(=O)Nc3ccc4c(c3)OCO4)cc2CC1=O,·,·,16µM*,5%,?
COc1ccc(CCNC(=O)C(=O)NCC2OCCN2S(=O)(=O)c2ccc(Br)cc2)cc1OC (configuration not stated),7.9µM*,?,7%,2%,3%
O=C(CN1C(=O)c2cccc3cccc1c23)NCc1ccc2c(c1)OCO2,6%,15%,-14%,4%,-7%
COc1cc([N+](=O)[O-])ccc1N/C=C/C(=O)c1cccs1,8.9µM*,8.9µM*,?,0%,?
O=C(Cn1cncn1)NCc1cccc(OC(F)F)c1,-6%,6%,5%,0%,-2%
CSc1nc(NCC(C)C)c2c3c(sc2n1)CN(C)CC3,3%,-34%,?,2%,21µM*
CCOc1ccc2[nH]c(=O)c(CN(Cc3ccccc3)C(=O)N3CCCC3)cc2c1,-6%,-24%,?,-1%,21µM*
Cc1nc(C(=O)NNC(=O)Nc2ccc(Cl)cc2)cs1,-7%,13%,-1%,·,4%
CC(=O)C12CCCCC1CC1[C@@H]3CC(C)C4=CC(=O)CC[C@]4(C)C3CC[C@@]12C (some centres not stated),-6%,-8%,15µM*,·,?
C/C=C(\C)C(=O)NCCN1C2=NC[C@H](C(C)C)N2C[C@@H]1Cc1ccc(OC)cc1,-3%,1%,-24%,9%,?
Cc1ccc(C)c(N2CCN(CCCNC(=O)c3ccc4nc(N5CCC(C)CC5)sc4c3)CC2)c1,·,·,9.2µM*,-3%,15µM*
CCn1c(C)cc(C)c(C#N)c1=O,-3%,-5%,20%,3%,7%
Cc1nc2cc(Cl)ccc2n1-c1ccccc1,-22%,16µM*,-12%,6%,-27%
CCCOc1ccc(C2C(C(=O)c3ccc(C)o3)=C(O)C(=O)N2Cc2ccco2)cc1OCC (configuration not stated),1%,3%,23µM*,6%[56.1 µM],?
O=C(CCSc1ccccc1)N1CCCC1,-30%,-24%,-16%,9%,-6%
CCOC(=O)N1CCC(N2Cc3cccc(C(=O)Nc4ccccc4OC)c3C2=O)CC1,-1%,-26%,16µM*,4%,23µM*
C#CC(c1ccccc1)(c1ccccc1)n1ccnc1,·,·,23µM*,·,?
CCOC(=O)C(NC(=O)CC(C)C)(Nc1cc(C)on1)C(F)(F)F (configuration not stated),12%,0%,17%,5%,-8%
O=C(Nc1ccc(F)cc1)Nc1ccc2c(c1)OCO2,-1%,12%,?,10%,9.2µM*
CC(C)Oc1cccc(C(=O)NC(=S)N2CCN(c3ccc(C(F)(F)F)cc3[N+](=O)[O-])CC2)c1,1.1µM*,0.45µM*,?,10%,?
Cc1ccc(C(=O)N/N=C/C=C/c2ccccc2)o1,2%,?,-12%,5%,-1%

# Screening results: PubChem, National Center for Advancing Translational Sciences (NCATS)
